The source of these data is PubChem BioAssay (NCI).

The panel holds about 83,000 compounds, 20% with a hit somewhere; the sample as a whole holds those more often.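 A percent growth of 40 corresponds to 60% growth inhibition; 0 means no net growth; -100 means all cells died. Active threshold: below 10.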 Unmarked numbers belong to inactive results. Active and inactive are the calls of the source.

Common to all, as to experiment: NCI-60 one-dose screen, 48 h (100 = growth as untreated, 0 = no growth, -100 = all killed)
What all share (conditions): 10 µM unless noted

For test [1], the system named is RPMI-8226 leukemia.
The test system of test [2] is OVCAR-8 ovarian.
In test [3] the test system is OVCAR-5 ovarian.
Test [4] deals with OVCAR-4 ovarian.
For test [5], the system named is SK-OV-3 ovarian.
For test [6], the system named is IGROV1 ovarian.
Test [7] deals with OVCAR-3 ovarian.
For test [8], the system named is HS 578T breast.
The subject of test [9] is NCI/ADR-RES ovarian.
For test [10], the system named is T-47D breast.

For `COc1nccc2cc3c(=O)n4c(cc5ccccc54)c(=O)n3c12`, the growth in test [1] is 95.7%; in [2] it was 111%; in test [3], 107%; in test [4] it was 97.3%; in [5], 102%; in [6], 66.9%. The growth in test [7] is 103%; in test [8], 106%; in test [9], 100%; in test [10], 68.4%.

`O=C(COc1cc(O)c2c(=O)cc(-c3ccccc3)oc2c1)Nc1ccccc1C(F)(F)F`: the growth in test [1] is 54.8%; in test [2], 29%; in test [3] it was 62.9%; in test [4], -50.1% (active); in test [5], 44.1%; in [6] it was 40.3%. The growth is -2.06% (active) in test [7], 15.5% in [8], 51.2% in [9] and 14.3% in test [10].

Take `CC[C@]1(O)C[C@@H]2CN(CCc3c([nH]c4ccccc34)[C@@](C(=O)OC)(c3cc4c(cc3OC)N(C)[C@H]3[C@@](O)(C(=O)OC)[C@H](OC(C)=O)[C@]5(CC)C=CCN6CC[C@]43[C@@H]65)C2)C1`: the growth in test [1] is 11.3%; in test [2], 21.5%; in test [3], 17.4%; in [4], 33.7%; in test [5], 43.5%; in [6] it was 9.76% (active). Further, the growth in [7] is -4.09% (active); in [8], 15.8%; in test [9] it was -19.8% (active); in [10], 68.6%.

In the case of `Clc1ncccc1Nc1ccc2nnc(-c3ccncc3)n2n1`, the growth is 98.9% in test [1]; 99.3% in test [2]; 104% in [3]; 91.3% in test [4]; 104% in test [5]; 82.3% in test [6]. For the same molecule, the growth in [7] is 102%; in test [8], 102%; in test [9] it was 98.7%; in [10], 86.6%.

Regarding `O=C(Nc1ccc(N2CCNCC2)cc1)c1[nH]ncc1Nc1cc(Oc2ccccc2)ncn1`, the growth is -52.9% (active) in test [1]; 26.9% in test [2]; -26.4% (active) in [3]; 43.3% in test [4]; 19.4% in test [5]; 19.7% in [6]. The growth is 6.24% (active) in test [7], 32.4% in test [8], 77.5% in test [9] and 40% in [10].

For the molecule `COc1ccc(C2=NN(/C=C3\SC(=O)NC3=Nc3ccc(F)cc3)C(c3ccc(F)cc3)C2)cc1` (stereo not given), the growth in test [1] was 88.7%; in test [2], 95.3%; in [3] it was 96.1%; in test [4], 101%; in [5], 102%; in test [6] it was 97.9%. Further, the growth in [7] was 104%; in [8] it was 99%; in test [9], 103%; in test [10] it was 89.7%.

Turning to `CCOC(=O)c1cnc2c(C)cccc2c1Nc1ccc(C(C)=O)cc1`, the growth in test [1] was -34.2% (active); in test [2] it was 35%; in test [3] it was 45%; in [4], 16.2%; in test [5] it was 68.2%; in [6] it was 2.45% (active). Besides, the growth in test [7] is -8.93% (active); in test [8], 25.6%; in [9], 25.1%; in [10], -18.4% (active).

On to `O=C(Nc1ccc(Br)cc1F)c1cc(I)ccc1O`, for which the growth is -8.84% (active) in test [1]; 9.66% (active) in test [2]; 24.2% in test [3]; 15.4% in test [4]; -10.4% (active) in test [5]; 16.6% in [6]. The growth was 4.89% (active) in [7], 7.43% (active) in [8], 4.84% (active) in test [9] and -14% (active) in test [10].

Regarding `NC1C(N)C(N)C1N` (stereo not given), the growth is 93.3% in test [1]; 100% in test [2]; 95.7% in test [3]; 105% in test [4]; 92.5% in test [5]; 99.6% in test [6]. Besides, the growth in [7] was 111%; in [8] it was 112%; in test [9], 99.6%; in [10], 102%.

Regarding `COc1ccc(-n2c(C(O)c3ccccc3)n[nH]c2=S)cc1` (stereo not given), the growth was 93.3% in test [1]; 103% in test [2]; 93.4% in test [3]; 102% in [4]; 101% in test [5]; 99.1% in test [6]. Moreover, the growth in test [7] is 95.8%; in test [8], 111%; in test [9] it was 103%; in [10], 97.7%.

As for `Cc1nc2ccccc2c(/C=C/c2ccccc2)c1C(=O)/C=C/c1ccc(Cl)cc1`, the growth is -36.5% (active) in test [1]; 20.9% in test [2]; 14.2% in test [3]; 26.5% in test [4]; 84.3% in test [5]; 14.9% in test [6]. Moreover, the growth in test [7] is -40.5% (active); in test [8] it was 27.9%; in test [9], 9.61% (active); in test [10], 13.4%.

In the case of `CCn1c(Cc2ccccc2Nc2c(Cl)cccc2Cl)nnc1SCC(=O)NN1C(=O)/C(=C/c2cccc(OC)c2OC)SC1=S`, the growth is 94.3% in test [1]; 99% in test [2]; 99.2% in test [3]; 94.2% in test [4]; 107% in [5]; 99% in test [6]. In addition, the growth was 108% in [7], 94.7% in test [8], 104% in test [9] and 86% in test [10].

With `COc1cc2c(cc1OC)C(=O)C(CC1CCN(C(=O)Nc3ccc(C)cc3)CC1)C2` (stereo not given), the growth in [1] is 111%; in [2], 106%; in [3], 86.9%; in test [4], 89.8%; in test [5], 98.5%; in test [6], 96.1%. The growth in test [7] was 100%; in test [8] it was 82.1%; in [9], 99.6%; in test [10], 89.1%.
